In PubChem BioAssay one finds composite z-score and z-score data, which are given here for 5 compounds.

The source made the active and inactive calls. Unless noted, how the calls were made is not given here.

Assay [1] in a line: compounds binding Alexa647 anti-His antibody – biochemical, small-molecule microarray, 635 nm fluorescence, artefact control for SMM control protein annotation, primary screen (AID 1128).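 Further: score merges feature fluorescence with signal-to-noise for each printed compound spot.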 As to conditions: higher = more signal.
The test system of assay [2] is Human papillomavirus type 1a E7 protein (residues 1-88). The experiment in a line: HPV1a E7 small-molecule binders, primary screen, biochemical, small-molecule microarray, residues 1-88, 635 nm (AID 1129). As to conditions: small-molecule microarray binding, fluorescence 635 nm; higher = more signal.
Assay [3] concerns the target Focal adhesion kinase 1 (Homo sapiens) (UniProt Q05397). Briefly: PTK2 protein binding on printed compound slides – biochemical, small-molecule microarray, 635/667 nm fluorescence, BSA, DTT, primary screen (AID 1130).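 Further: composite of spot emission at 667 nm and signal to noise over triplicate slides.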 The following applies: 635 nm fluorescence, higher = more signal.
In assay [4] the test system is Fibrinogen (Alexa647-labelled). Briefly: Alexa647-fibrinogen binding to printed small molecules – biochemical, small-molecule microarray, 635/667 nm fluorescence, artefact control for SMM control-protein annotation, profiling panel (AID 1131).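 Further: z-score merges 667 nm fluorescence with per-spot signal-to-noise over triplicate slides.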 As to conditions: fibrinogen-A647 binding fluorescence, higher = more signal.
Assay [5] deals with Follistatin (Homo sapiens) (UniProt P19883). The experiment in a line: FST protein binding to printed compounds – biochemical, small-molecule microarray, 635/667 nm fluorescence, primary screen (AID 1132). As to conditions: 635 nm fluorescence, higher = more signal.
Assay [6] concerns the target Fibroblast growth factor 2 (Homo sapiens) (UniProt P09038). Briefly: basic fibroblast growth factor binding to printed compounds – biochemical, small-molecule microarray, 635/667 nm fluorescence, primary screen (AID 1133). The following applies: FGF2, fluorescence 635/667, higher = more signal.
Assay [7] can be described thus: JC-1 mitochondrial potential readout, lung cancer cells – cell-based, A549, JC-1 fluorescence, basal, 24 h, 100 nL, profiling panel (AID 1138).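 Further: A549 lung adenocarcinoma cells under basal conditions with no added stimulus; test concentration not given here.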 As to conditions: higher = more signal.
The next assay deals with Lefty1. The experiment in a line: Lefty1 protein binding to printed compounds – biochemical, small-molecule microarray, 635/667 nm fluorescence, primary screen (AID 1139). The following applies: fluorescence 635/667, higher = more signal.
Assay [8] relates to wheat germ agglutinin (Triticum aestivum), Alexa647-labelled. The experiment in a line: Alexa647-WGA lectin binding to printed small molecules – biochemical, small-molecule microarray, 635/667 nm fluorescence, artefact control for SMM control-protein annotation, profiling panel (AID 1140).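 Further: score merges 667 nm feature emission with signal to noise over triplicate slides.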 The following applies: WGA-A647 binding, 635 nm fluorescence, higher = more signal.
Assay [9] concerns the target Luciferin 4-monooxygenase (Photinus pyralis) (UniProt P08659). The experiment in a line: inhibition of purified Photinus pyralis luciferase – biochemical, luminescence, purified enzyme, 2006 set, primary screen (AID 1141).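 Further: cell-free assay with purified firefly luciferase at 100 ng per well in PBS; test concentration not given here.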 The following applies: purified firefly luciferase, SteadyGlo luminescence, 30 min; higher = more signal, called active from +8 up or from −8 down.
Assay [10] has as its system Wnt5a (protein binding on small-molecule microarray). The experiment in a line: small molecules binding Wnt5a protein – biophysical, small-molecule microarray, 635/667 nm fluorescence, primary screen (AID 1142).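 Further: fluorescence read at 667 nm with signal to noise per printed feature.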 As to conditions: 635 nm fluorescence, higher = more signal.
The nature of assay [11]: ATP-based viability of Huh7 replicon cells – cell-based, CellTiter-Glo luminescence, basal, 48 h, cytotoxicity control for HCV replication inhibitor project, primary screen (AID 1143).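 Further: Huh7 hepatoma cells carrying a hepatitis C replication reporter with no stimulus; test concentration not given here.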 The following applies: higher = more signal, called active from +8 up or from −8 down.
A short description of assay [12]: Pseudomonas biofilm growth suppression – PAO1 strain, BacTiter-Glo luminescence, LB-PBS, primary screen (AID 1144). As to conditions: P. aeruginosa PAO1 biofilm, 12 h, higher = more signal.
Assay [13] is described as follows: basal CRE-LacZ reporter activity in PC12 – cell-based, unstimulated, primary screen (AID 1145). As to conditions: no forskolin, luminescence, 4.5 h, higher = more signal, called active from +8 up or from −8 down.
The nature of assay [14]: forskolin-driven CRE-LacZ activity in PC12 – cell-based, CRE-LacZ reporter, forskolin-stimulated, primary screen (AID 1146).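 Further: PC12 cells with 6xCRE LacZ reporter stimulated by forskolin 10 µM; beta-galactosidase reporter signal reflecting CREB driven transcription.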 The following applies: luminescence, 4.5 h, higher = more signal, called active from +8 up or from −8 down.
The target of assay [15] is Streptavidin (Streptomyces avidinii) (UniProt P22629). The experiment in a line: compounds binding control protein streptavidin – biophysical, small-molecule microarray, 635/667 nm fluorescence, artefact control for SMM compound annotation, primary screen (AID 1147).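 Further: signal reflects streptavidin binding to arrayed compounds as a control protein.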 As to conditions: higher = more signal.
The nature of assay [16]: probe aInhba binding on compound microarray – biochemical, small-molecule microarray, 635/667 nm fluorescence, primary screen (AID 1148).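 Further: score merges 667nm spot fluorescence with signal-to-noise for antibody binding to printed compounds.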 The following applies: higher = more signal.
Assay [17] concerns the target Torsin-1A (Homo sapiens) (UniProt O14656). The experiment in a line: TOR1A wild-type binding on microarray – cell lysate, small-molecule microarray, lysate, 635/667 nm, primary screen (AID 1149). The following applies: COS7 hTOR1A-WT lysate, 635 nm fluorescence, higher = more signal.
Assay [18] shares this target. Briefly: torsin A mutant lysate binding on microarrays – cell lysate, small-molecule microarray, COS7 lysate, 635/667 nm fluorescence, primary screen (AID 1150).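 Further: score pools 667 nm emission and signal to noise measuring lysate protein binding.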 As to conditions: COS7 hTOR1A mutant lysate, 635 nm fluorescence, higher = more signal.
The subject of assay [19] is Sonic hedgehog protein (Shh). Briefly: Sonic hedgehog microarray binding compounds – biochemical, small-molecule microarray, 635/667 nm fluorescence, primary screen (AID 1151).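 Further: Shh protein binding to compounds spotted on small-molecule microarray slides; score combines spot fluorescence intensity with signal-to-noise across triplicate slides.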 The following applies: 635 nm fluorescence, higher = more signal.

Fibroblast growth factor 2 (Homo sapiens), sequence (P09038 whole entry, looked up): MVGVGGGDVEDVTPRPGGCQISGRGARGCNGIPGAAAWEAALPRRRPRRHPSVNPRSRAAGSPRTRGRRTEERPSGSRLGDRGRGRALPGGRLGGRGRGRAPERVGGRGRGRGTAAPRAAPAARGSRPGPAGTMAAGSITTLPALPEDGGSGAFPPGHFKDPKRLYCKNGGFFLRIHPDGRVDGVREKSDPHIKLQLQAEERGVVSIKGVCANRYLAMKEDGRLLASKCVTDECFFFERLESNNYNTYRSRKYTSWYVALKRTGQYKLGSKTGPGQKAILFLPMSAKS
Follistatin (Homo sapiens), sequence (P19883 whole entry, looked up): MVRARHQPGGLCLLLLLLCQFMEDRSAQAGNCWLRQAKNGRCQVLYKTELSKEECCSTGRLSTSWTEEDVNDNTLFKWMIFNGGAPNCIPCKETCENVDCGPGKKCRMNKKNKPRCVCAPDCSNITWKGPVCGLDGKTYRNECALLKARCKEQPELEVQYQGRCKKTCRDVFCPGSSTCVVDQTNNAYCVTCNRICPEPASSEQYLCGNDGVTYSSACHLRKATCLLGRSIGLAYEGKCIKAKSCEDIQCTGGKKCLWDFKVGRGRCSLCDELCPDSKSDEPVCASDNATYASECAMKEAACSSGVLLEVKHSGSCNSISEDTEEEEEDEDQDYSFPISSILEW
Torsin-1A (Homo sapiens), sequence (O14656 whole entry, looked up): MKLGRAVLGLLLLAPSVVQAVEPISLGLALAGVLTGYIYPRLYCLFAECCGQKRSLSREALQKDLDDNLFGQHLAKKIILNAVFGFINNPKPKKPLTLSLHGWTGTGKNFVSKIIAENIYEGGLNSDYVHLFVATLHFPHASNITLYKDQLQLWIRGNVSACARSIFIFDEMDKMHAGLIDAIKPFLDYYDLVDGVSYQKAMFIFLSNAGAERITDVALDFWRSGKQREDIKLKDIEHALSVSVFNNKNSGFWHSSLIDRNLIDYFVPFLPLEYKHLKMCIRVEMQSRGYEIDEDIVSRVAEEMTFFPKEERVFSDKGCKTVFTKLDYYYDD
Focal adhesion kinase 1 (Homo sapiens), sequence (Q05397 whole entry, looked up): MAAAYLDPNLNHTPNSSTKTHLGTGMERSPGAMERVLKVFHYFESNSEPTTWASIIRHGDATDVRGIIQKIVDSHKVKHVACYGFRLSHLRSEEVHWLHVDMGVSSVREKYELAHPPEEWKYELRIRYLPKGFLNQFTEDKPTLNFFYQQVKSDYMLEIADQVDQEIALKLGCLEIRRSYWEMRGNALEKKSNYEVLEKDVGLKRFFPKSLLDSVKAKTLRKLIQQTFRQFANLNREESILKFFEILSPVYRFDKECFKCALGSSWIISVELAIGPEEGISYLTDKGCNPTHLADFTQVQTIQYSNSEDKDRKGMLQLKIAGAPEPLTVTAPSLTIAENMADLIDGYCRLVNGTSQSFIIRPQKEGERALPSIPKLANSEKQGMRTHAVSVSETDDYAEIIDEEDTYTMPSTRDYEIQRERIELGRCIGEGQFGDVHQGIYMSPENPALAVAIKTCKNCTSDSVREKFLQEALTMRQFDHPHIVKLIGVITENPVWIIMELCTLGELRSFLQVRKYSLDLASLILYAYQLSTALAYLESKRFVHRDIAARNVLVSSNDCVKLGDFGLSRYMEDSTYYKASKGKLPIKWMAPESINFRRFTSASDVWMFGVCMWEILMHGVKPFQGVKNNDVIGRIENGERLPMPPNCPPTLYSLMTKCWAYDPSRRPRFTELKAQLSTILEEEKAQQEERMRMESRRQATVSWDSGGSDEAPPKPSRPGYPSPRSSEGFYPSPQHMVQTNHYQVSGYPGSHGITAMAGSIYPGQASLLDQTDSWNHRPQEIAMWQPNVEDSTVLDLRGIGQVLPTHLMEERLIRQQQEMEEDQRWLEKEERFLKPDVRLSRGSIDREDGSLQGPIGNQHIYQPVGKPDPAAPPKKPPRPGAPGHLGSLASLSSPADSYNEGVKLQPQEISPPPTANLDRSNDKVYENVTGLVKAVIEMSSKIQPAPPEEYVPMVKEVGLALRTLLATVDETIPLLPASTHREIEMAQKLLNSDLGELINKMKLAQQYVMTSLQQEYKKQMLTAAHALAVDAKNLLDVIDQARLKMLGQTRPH
Luciferin 4-monooxygenase (Photinus pyralis), sequence (P08659 whole entry, looked up): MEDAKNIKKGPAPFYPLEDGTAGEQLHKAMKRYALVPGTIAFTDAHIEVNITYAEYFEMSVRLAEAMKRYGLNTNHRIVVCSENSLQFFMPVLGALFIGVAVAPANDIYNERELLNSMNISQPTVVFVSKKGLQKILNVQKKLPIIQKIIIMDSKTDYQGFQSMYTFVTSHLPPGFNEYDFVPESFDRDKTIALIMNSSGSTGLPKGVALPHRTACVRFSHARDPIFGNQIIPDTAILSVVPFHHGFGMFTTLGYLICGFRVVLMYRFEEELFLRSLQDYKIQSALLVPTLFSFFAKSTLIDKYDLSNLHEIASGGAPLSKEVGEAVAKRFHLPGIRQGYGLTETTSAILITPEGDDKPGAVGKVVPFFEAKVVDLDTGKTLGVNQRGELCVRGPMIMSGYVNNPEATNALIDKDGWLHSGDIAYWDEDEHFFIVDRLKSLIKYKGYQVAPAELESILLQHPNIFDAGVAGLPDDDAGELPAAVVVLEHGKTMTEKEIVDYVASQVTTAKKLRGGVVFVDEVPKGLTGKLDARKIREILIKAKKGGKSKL
Streptavidin (Streptomyces avidinii), sequence (P22629 whole entry, looked up): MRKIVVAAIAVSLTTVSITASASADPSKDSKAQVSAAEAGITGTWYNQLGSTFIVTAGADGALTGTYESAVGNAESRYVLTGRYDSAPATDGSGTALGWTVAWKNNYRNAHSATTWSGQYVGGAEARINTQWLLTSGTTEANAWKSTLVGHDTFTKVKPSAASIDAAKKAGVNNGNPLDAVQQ

Regarding `CC(C)C[C@@H]1NC(=O)[C@H]2C[C@@H](C(=O)NCCCCCC[N+](C)(C)C)[C@@H](c3cccc(OCCO)c3)N2C1=O`, the composite z-score in assay [1] was 2.76; in [2], 0.381; in assay [3] it was 0.125; in [4] it was -1.08; in [5] it was 1.43; in assay [6] it was 1.01. Besides, the composite z-score was 0.691 with Lefty1; 0.432 in assay [8]; -0.0449 in assay [10]; -0.368 in assay [15]; 0.0855 in assay [16]; 0.126 with Torsin-1A (Homo sapiens) [17]. Moreover, the composite z-score in the assay with Torsin-1A (Homo sapiens) [18] worked out at 0.62; in [19], 1.75. The z-score in assay [7] was -0.525; in assay [9] it was 0.579 (inactive); in assay [11] it was -0.192 (inactive); in assay [12], -0.616 (inactive); in [13], -0.256 (inactive); in assay [14], -0.139 (inactive).
Regarding `CO[C@H]1O[C@H](CO)[C@@H](OC(=O)Nc2ccc(Oc3ccccc3)cc2)[C@H](OC(=O)Nc2ccccc2-c2ccccc2)[C@@H]1OC(=O)Nc1ccccc1-c1ccccc1`, the composite z-score was found to be 0.818 in [1]; 1.07 in [2]; 0.263 in assay [3]; 0.964 in assay [4]; 0.595 in assay [5]; 0.295 in assay [6]. The composite z-score in the assay with Lefty1 was 0.841; in assay [8], 0.773; in assay [10] it was 0.58; in [15], 0.819; in assay [16], 0.588; in the assay with Torsin-1A (Homo sapiens) [17] it was -0.21. Further, the figures for the composite z-score (in the assay with Torsin-1A (Homo sapiens) [18]; in [19]) were 0.408 and 0.74, respectively. Also, the z-score is -0.426 in assay [7]; -0.69 (inactive) in [9]; -4.64 (inactive) in [11]; -0.935 (inactive) in [12]; -0.198 (inactive) in assay [13]; -0.355 (inactive) in assay [14].
Turning to `COC(=O)[C@H](Cc1ccccc1)N1CC(/C=C/C2CC2)=C[C@@H]1[C@@H](O)Cc1ccccc1`, the composite z-score stood at 0.303 in [1]; 1.14 in assay [2]; 0.28 in [3]; 0.971 in [4]; 0.958 in [5]; 0.418 in assay [6]. Also, the composite z-score with Lefty1 is 1.26; in assay [8] it was 0.982; in assay [10], 0.624; in assay [15], 0.756; in assay [16], 0.0471; with Torsin-1A (Homo sapiens) [17], 0.957. For the same compound, the values for the composite z-score (in the assay with Torsin-1A (Homo sapiens) [18]; in assay [19]) were -0.038 and 1.81, respectively. For the same compound, the z-score in assay [7] is 0.33; in assay [9], -0.186 (inactive); in [11], -1.63 (inactive); in assay [12], -1.18 (inactive); in assay [13], 3.31 (inactive); in [14] it was 5.89 (inactive).
`CC(C)C(=C=CC[C@H](O)c1ccc(OCCO)cc1)C[C@H](O)c1cc(Cl)cc(Cl)c1O`: the composite z-score in assay [1] was 2.46; in [2] it was 1.09; in assay [3] it was -0.0133; in [4] it was 0.134; in assay [5], 0.996; in assay [6] it was 1.09. For the same compound, the composite z-score in the assay on Lefty1 came out at 1.22; in assay [8], 0.539; in assay [10], 0.0991; in [15], 0.122; in assay [16] it was 0.153; with Torsin-1A (Homo sapiens) [17], 0.895. The composite z-score with Torsin-1A (Homo sapiens) [18] is 0.656; in assay [19] it was 1.71. For the same compound, the z-score in assay [7] was 1.78; in assay [9], -1.78 (inactive); in assay [11], -3.24 (inactive); in [12] it was 0.0919 (inactive); in [13], 7.76 (inactive); in [14] it was -0.457 (inactive).
With `COc1ccc(NC(=O)O[C@H]2[C@H](OC(=O)Nc3ccc4c(c3)OCO4)[C@@H](OC(=O)Nc3ccc4c(c3)OCO4)[C@@H](OC)O[C@@H]2CO)cc1`, the composite z-score in [1] amounted to 1.34; in assay [2] it was 1.25; in assay [3], 0.316; in assay [4], 0.922; in [5] it was 1.16; in [6], 0.802. Moreover, the composite z-score in the assay with Lefty1 is 0.598; in assay [8], 0.943; in [10], 0.201; in assay [15], 1.38; in [16] it was 0.277; with Torsin-1A (Homo sapiens) [17] it was 0.812. Further, the composite z-score (with Torsin-1A (Homo sapiens) [18]; in assay [19]) was 1.27 in each case. Besides, the z-score in assay [7] was -0.669; in assay [9] it was -4.27 (inactive); in assay [11], -3.73 (inactive); in [12], -0.488 (inactive); in [13], 1.85 (inactive); in assay [14], -0.559 (inactive).
